Marburg entry inh = Marburg virus entry inhibition | Marburg virus pseudotyped entry inhibition, cell reporter | Potency, µM (highest dose often 37.8 µM), without a hit: at the highest dose activity change, negative = inhibition, most hits filed as inhibitors | 300,000 tested, 1.8% active; calls by dose curve; tested in HEK293 cells; note: potency is the fitted concentration of half-maximal effect; % is set by controls: 0 for no effect and ±100 for the full control effect
Shiga toxin inh = inhibitors of Shiga toxin in Vero cells; Vero cells, Shiga toxin protein synthesis inhibition reporter; 290,000 tested, 9.2% active; inhibition, % at 38.7 µM; AID 2315; in the data active = inhibition mostly above about 28%, no sharp cut-off; inactive = mostly below about 43%; note: 0% is about no effect
CHX counter = affects cycloheximide protein synthesis inhibition readout, counter-screen | max response, % | cell reporter, cycloheximide protein synthesis inhibition counterscreen | 300,000 tested, 12% active; in the data active = max response mostly above about 13%, no sharp cut-off; inactive = mostly below about 14%; note: read at 38.3 µM for the half of the compounds with a filed dose; 0% is about no effect
LASV entry inh = blocks Lassa virus binding to or entry into cells; 300,000 tested, 1.2% active; Potency, µM (highest dose often 37.9 µM), for the others: top-dose activity change, negative = inhibition, hits mostly inhibitors; Lassa virus pseudotype entry inhibition, cell reporter; AID 540256; calls by dose curve; tested in HEK293 cells; note: potency is the fitted concentration of half-maximal effect; % is set by controls: 0 for no effect and ±100 for the full control effect; nearly all actives have a fitted effect of over 50% in size
Pf growth 96h = inhibits malaria parasite growth, 96 h. Potency, µM (titrated, usually from 28.7 µM), for the others: at the top dose activity change, negative = inhibition, usual class: inhibitors. AID 504834. P. falciparum luciferase reporter growth, 96 h. 320,000 tested, 6.9% active; note: potency is the fitted concentration of half-maximal effect; % is set by controls: 0 for no effect and ±100 for the full control effect
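Luminescence readout: decreased luciferase signal marks inhibited growth of reporter-expressing P. falciparum in infected red cells (2% hematocrit, 0.05% parasitemia final), exposed to compound two generations (96 h, 37 C, 5% CO2).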
Pf growth 48h = inhibits P. falciparum growth in the first generation, 48 h; P. falciparum luciferase growth in erythrocytes, 48 h; Potency, µM (series often up to 28.7 µM), without a hit: at the highest dose activity change, negative = inhibition, hits mostly inhibitors; 310,000 tested, 5.9% active; AID 504832; note: potency is the fitted concentration of half-maximal effect; % is set by controls: 0 for no effect and ±100 for the full control effect
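Firefly luciferase activity from engineered P. falciparum reports growth; inhibitors lower the luminescent signal. Cultures contained 2% hematocrit erythrocytes at 0.1% final parasitemia.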
* hit, by the source's call; [ ] = dose if it differs, or a comment. Most compounds without a hit are left out; they make up all but 19% or so of the library. Unless noted, calls come from the whole dose curve; as a rule, active = well fitted inhibition curve with a large enough effect; inconclusive = small, poorly fitted or top-dose-only effect, or another doubt; inactive = no such curve, though single readings can be large or run the other way.

`CCN(CC)CCOc1ccccc1OC` gave Marburg entry inh inconclusive, Shiga toxin inh -1.3, CHX counter -1.0, LASV entry inh 2.0%, Pf growth 96h 3.1% and Pf growth 48h 3.7%.
`O=C(N/N=C/C=C\c1ccccc1[N+](=O)[O-])c1ccncc1` gave Marburg entry inh -19.5%[46.1 µM], Shiga toxin inh -8.5, CHX counter 1.0, LASV entry inh 23.3%, Pf growth 96h -3.5% and Pf growth 48h -4.4%.
For O=C(N/N=C/c1ccoc1)c1cc(Br)ccc1O the results were Shiga toxin inh 56.9, CHX counter 31.3*, Pf growth 96h 270.3% and Pf growth 48h 2.4%.
`O=C(C[C@H]1C(=O)N(c2ccc(Br)cc2)C[C@@H]1Cc1ccccc1)Nc1ccccc1` gave LASV entry inh 4.99µM*.
Screening CSc1nsc(/C=C/Nc2ccc(C)c(C)c2)c1C#N returned Shiga toxin inh 45.1*, CHX counter 27.8, Pf growth 96h inconclusive and Pf growth 48h inconclusive.
For COc1ccc2[nH]c3c(NCCCOC(C)C)ncnc3c2c1 the results were Marburg entry inh inconclusive, Shiga toxin inh 58.5, CHX counter 43.9*, LASV entry inh inconclusive, Pf growth 96h -55.9% and Pf growth 48h -81.1%.
For Cc1ccc(NC(=O)C(=O)C2C(=O)Nc3ccccc32)cc1 (stereo not drawn) the results were Marburg entry inh -15.2%, Shiga toxin inh 22.3, CHX counter 10.9*, LASV entry inh 2.7%, Pf growth 96h 52.2% and Pf growth 48h 103.5%.
For FC(F)(F)c1cccc(N2CCC(N=CN3CCCCCC3)=N2)c1 the results were Marburg entry inh -18.2%[46.1 µM], Shiga toxin inh 49.3*, CHX counter 38.5*, LASV entry inh 16.3%, Pf growth 96h inconclusive and Pf growth 48h inconclusive.
For COc1cc(CNCCc2c[nH]c3ccccc23)cc(Cl)c1OCC(N)=O the results were Marburg entry inh inconclusive, Shiga toxin inh -8.3, CHX counter 0.7, LASV entry inh 3.0%, Pf growth 96h -13.0% and Pf growth 48h inconclusive.
`COc1ccc(C(=O)Nc2nc3ccc(OC)cc3s2)cc1` gave Shiga toxin inh 68.3*, CHX counter 39.4*, Pf growth 96h -8.5% and Pf growth 48h 30.2%.
For O=c1[nH]c2ccccc2nc1-c1c[nH]c2ccccc12 the results were Shiga toxin inh 34.4, CHX counter 25.6* and Pf growth 96h inconclusive.
`Clc1cccc(CSc2ccc(-c3ccco3)nn2)c1` gave Marburg entry inh inconclusive, Shiga toxin inh 61.1*, CHX counter 31.2*, LASV entry inh -0.4%, Pf growth 96h 11.1% and Pf growth 48h 38.1%.
Screening CCC(C)NC(=O)c1ccc(CS(=O)(=O)c2ccc(OC)cc2)o1 (stereo not drawn) returned Marburg entry inh 2.7%, Shiga toxin inh -19.4, CHX counter -7.7 and Pf growth 96h inconclusive.
For COc1ccc(C(=O)NCC(=O)NCC(=O)OCc2ccc(Cl)cc2)cc1 the results were Shiga toxin inh 25.7, CHX counter 6.0, Pf growth 96h -20.9% and Pf growth 48h 9.5%.
For O=C(c1cnn(-c2ccccc2)c1)c1ccccc1O the results were Marburg entry inh inconclusive, Shiga toxin inh 75.1*, CHX counter 69.8*, LASV entry inh inconclusive, Pf growth 96h 468.5% and Pf growth 48h 366.1%.
For COc1cc(/C=C(/C#N)c2nc3ccccc3[nH]2)ccc1OCC(=O)Nc1ccccc1C the results were Marburg entry inh -27.1%, Shiga toxin inh -19.9, CHX counter -4.2, LASV entry inh -13.8%, Pf growth 96h 1.47µM* and Pf growth 48h inconclusive.
CC(=O)C1=C(C)Nc2ncnn2C1c1ccccc1OCc1ccccc1 (stereo not drawn) was read as Marburg entry inh -13.1%, Shiga toxin inh -11.2, CHX counter -2.4, LASV entry inh 0.1%, Pf growth 96h 27.6% and Pf growth 48h 8.28µM*.
`O=C(O)C1OC2OC3(CCCCC3)OC2C2OC3(CCCCC3)OC12` (stereo not drawn) gave Marburg entry inh 11.2%, Shiga toxin inh -12.3, CHX counter -2.0, LASV entry inh 7.9%, Pf growth 96h 1.47µM* and Pf growth 48h 13.0%.
`O=C(N/N=C/c1ccc2c(c1)OCO2)c1cc(-c2ccncc2)nc2ccccc12` gave Marburg entry inh inconclusive, Shiga toxin inh 16.4, CHX counter -0.8, LASV entry inh inconclusive, Pf growth 96h inconclusive and Pf growth 48h inconclusive.
For COc1ccc(C)cc1NC(=O)CSc1nnc(-c2ccco2)n1N the results were Marburg entry inh 1.0%, Shiga toxin inh -20.6, CHX counter -4.7, LASV entry inh 14.3%, Pf growth 96h 28.4% and Pf growth 48h 3.1%.
Screening CCOc1ccc(NC(=O)NNC(=O)c2ccc3ccccc3c2O)cc1 returned Shiga toxin inh 11.7, CHX counter -2.0, Pf growth 96h 15.9% and Pf growth 48h inconclusive.
`CCC(=O)N1N=C2CC(C)(C)OCC2C1c1ccccc1` (stereo not drawn) gave Marburg entry inh inconclusive, Shiga toxin inh -9.9, CHX counter -2.5, LASV entry inh 1.9%, Pf growth 96h 14.1% and Pf growth 48h 23.1%.
For COc1cccc(CC(=O)Nc2ccc3c(c2)CCC3)c1 the results were Marburg entry inh inconclusive, Shiga toxin inh 35.4, CHX counter 9.4, LASV entry inh inconclusive, Pf growth 96h 35.7% and Pf growth 48h 38.2%.
CCc1ccc(NC(=O)CSc2nc3c(oc4ccccc43)c(=O)n2-c2cccc(C)c2)cc1 was read as Marburg entry inh inconclusive and LASV entry inh -3.1%[46.1 µM].
CC1(C)Cc2ccccc2C(/C(=N/O)C(N)=O)=N1 was read as Marburg entry inh 3.4%, Shiga toxin inh -8.2, CHX counter -3.4, LASV entry inh 28.5%, Pf growth 96h inconclusive and Pf growth 48h -11.5%.
`COc1cccc(-c2cc(=O)[nH][nH]2)c1` gave Marburg entry inh 7.0%[46.1 µM], Shiga toxin inh 24.4, CHX counter 21.9*, LASV entry inh 22.7%[46.1 µM], Pf growth 96h 28.8% and Pf growth 48h 27.2%.
Screening N#Cc1c(SCC(=O)OCc2ccccc2)nsc1SCC(=O)OCc1ccccc1 returned Marburg entry inh 2.9%, Shiga toxin inh -8.1, CHX counter -3.3, LASV entry inh 8.8% and Pf growth 96h -10.3%.
`COc1ccc(Oc2nccc(-c3ccccc3)c2C#N)cc1` gave Marburg entry inh 1.4%, Shiga toxin inh 132.9*, CHX counter 76.9*, LASV entry inh inconclusive, Pf growth 96h 40.7% and Pf growth 48h 59.4%.
`Cc1ccc(C)c(N2CCN(C(=O)c3cccn4c(=O)c5sccc5nc34)CC2)c1` gave Marburg entry inh 12.6µM*, Shiga toxin inh -14.2, CHX counter -2.5, LASV entry inh inconclusive, Pf growth 96h -21.9% and Pf growth 48h inconclusive.
CCc1ccccc1NS(=O)(=O)c1ccc2[nH]cc(C(=O)N(CC(C)C)CC(C)C)c(=O)c2c1 was read as LASV entry inh -0.4%[46.1 µM].
